Results as given in ChEMBL document CHEMBL1961873, “Compounds: GSK PKIS; Assays: Nanosyn kinase panel” (2012).

Experiments:
[1] = target: T1, Tyrosine-protein kinase receptor TYRO3 (Homo sapiens) (UniProt Q06418); conditions: at 1 µM
T1 sequence (whole entry): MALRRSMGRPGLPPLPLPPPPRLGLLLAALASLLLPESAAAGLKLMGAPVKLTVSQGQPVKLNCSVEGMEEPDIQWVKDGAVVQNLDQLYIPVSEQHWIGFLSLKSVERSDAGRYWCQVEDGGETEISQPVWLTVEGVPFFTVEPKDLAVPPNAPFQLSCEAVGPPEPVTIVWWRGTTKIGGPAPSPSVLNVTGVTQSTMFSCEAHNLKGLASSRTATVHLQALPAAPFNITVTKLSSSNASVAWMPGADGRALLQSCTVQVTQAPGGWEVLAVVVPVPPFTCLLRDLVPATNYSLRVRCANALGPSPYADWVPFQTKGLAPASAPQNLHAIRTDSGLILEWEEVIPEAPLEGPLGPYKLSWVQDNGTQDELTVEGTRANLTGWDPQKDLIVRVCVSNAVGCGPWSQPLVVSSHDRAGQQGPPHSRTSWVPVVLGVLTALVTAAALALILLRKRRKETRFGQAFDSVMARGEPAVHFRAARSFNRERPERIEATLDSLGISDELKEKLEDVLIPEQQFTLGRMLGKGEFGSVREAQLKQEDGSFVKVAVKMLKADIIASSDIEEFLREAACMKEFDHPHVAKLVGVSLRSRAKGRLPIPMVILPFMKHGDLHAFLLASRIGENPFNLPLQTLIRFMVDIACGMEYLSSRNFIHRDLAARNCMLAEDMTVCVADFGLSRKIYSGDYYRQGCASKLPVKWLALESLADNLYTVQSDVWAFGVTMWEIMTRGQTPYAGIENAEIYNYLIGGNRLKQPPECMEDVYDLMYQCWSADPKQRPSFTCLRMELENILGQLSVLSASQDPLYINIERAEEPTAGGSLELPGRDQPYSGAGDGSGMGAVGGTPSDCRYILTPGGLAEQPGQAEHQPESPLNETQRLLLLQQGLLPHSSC

[2] = target: Tyrosine-protein kinase Yes (Homo sapiens) (UniProt P07947); conditions: at 0.1 µM
Tyrosine-protein kinase Yes (Homo sapiens), sequence (P07947 2-543 limits assumed): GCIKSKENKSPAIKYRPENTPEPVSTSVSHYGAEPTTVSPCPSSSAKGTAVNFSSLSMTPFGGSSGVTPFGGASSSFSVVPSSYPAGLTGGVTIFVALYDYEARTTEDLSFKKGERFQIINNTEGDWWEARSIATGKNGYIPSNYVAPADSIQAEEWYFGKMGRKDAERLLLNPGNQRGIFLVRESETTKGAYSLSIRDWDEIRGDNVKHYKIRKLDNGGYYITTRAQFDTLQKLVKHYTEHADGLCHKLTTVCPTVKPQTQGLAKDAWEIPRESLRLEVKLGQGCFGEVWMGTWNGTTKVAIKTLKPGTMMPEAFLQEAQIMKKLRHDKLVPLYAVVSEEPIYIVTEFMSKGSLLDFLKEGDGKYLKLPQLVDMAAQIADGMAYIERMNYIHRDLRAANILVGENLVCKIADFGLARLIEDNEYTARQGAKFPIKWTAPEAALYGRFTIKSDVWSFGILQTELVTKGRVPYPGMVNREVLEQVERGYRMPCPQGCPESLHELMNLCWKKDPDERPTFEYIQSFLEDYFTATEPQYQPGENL

[3] = target: Tyrosine-protein kinase Yes (Homo sapiens) (UniProt P07947); conditions: at 1 µM
[4] = target: T2, Tyrosine-protein kinase ZAP-70 (Homo sapiens) (UniProt P43403); conditions: at 0.1 µM
T2 sequence (whole entry): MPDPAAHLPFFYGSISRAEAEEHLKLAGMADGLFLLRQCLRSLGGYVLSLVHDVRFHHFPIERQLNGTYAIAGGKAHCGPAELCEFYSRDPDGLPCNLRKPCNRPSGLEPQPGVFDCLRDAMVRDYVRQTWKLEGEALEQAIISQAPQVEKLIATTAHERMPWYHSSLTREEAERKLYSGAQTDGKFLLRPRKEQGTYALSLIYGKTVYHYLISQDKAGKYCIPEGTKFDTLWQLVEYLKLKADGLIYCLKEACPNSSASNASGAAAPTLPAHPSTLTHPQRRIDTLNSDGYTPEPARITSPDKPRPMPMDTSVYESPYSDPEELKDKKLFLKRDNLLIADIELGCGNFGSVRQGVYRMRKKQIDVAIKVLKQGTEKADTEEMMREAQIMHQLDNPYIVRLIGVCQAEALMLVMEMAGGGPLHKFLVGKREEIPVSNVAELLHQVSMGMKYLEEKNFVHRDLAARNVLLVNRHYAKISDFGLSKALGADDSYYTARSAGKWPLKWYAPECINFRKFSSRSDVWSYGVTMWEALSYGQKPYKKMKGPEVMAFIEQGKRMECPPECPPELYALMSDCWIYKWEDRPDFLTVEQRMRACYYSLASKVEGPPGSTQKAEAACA

[5] = target: T2, Tyrosine-protein kinase ZAP-70 (Homo sapiens); conditions: at 1 µM
[6] = target: Serine/threonine-protein kinase B-raf (Homo sapiens) (UniProt P15056); conditions: at 0.1 µM
Serine/threonine-protein kinase B-raf (Homo sapiens), sequence (P15056 whole entry): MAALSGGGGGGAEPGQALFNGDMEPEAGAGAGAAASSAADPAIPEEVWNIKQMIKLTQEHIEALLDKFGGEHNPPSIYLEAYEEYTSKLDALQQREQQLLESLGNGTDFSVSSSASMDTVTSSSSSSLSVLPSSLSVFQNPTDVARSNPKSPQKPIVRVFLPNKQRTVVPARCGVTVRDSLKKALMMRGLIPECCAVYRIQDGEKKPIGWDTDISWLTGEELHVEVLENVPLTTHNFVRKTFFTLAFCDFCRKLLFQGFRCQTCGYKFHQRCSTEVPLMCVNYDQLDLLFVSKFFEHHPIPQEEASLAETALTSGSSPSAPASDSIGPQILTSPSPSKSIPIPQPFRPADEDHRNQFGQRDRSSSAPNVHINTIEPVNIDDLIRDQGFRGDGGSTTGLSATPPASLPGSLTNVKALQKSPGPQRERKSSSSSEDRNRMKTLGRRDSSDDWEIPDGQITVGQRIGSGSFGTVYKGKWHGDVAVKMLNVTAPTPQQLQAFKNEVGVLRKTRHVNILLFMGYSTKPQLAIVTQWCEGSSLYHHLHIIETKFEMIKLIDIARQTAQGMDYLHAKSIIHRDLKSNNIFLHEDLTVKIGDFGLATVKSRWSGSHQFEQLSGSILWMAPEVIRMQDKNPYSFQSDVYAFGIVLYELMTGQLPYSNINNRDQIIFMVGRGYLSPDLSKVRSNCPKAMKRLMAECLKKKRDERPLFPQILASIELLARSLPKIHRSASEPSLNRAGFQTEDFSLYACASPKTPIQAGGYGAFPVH

[7] = target: Serine/threonine-protein kinase B-raf (Homo sapiens) (UniProt P15056); conditions: at 1 µM
[8] = system: Serine/threonine-protein kinase B-raf (Homo sapiens), P15056 [V600E]; conditions: at 0.1 µM
Serine/threonine-protein kinase B-raf (Homo sapiens), P15056 [V600E], sequence (P15056 whole entry V600E): as the sequence (P15056 whole entry) above, with V600E counted along it

[9] = system: Serine/threonine-protein kinase B-raf (Homo sapiens), P15056 [V600E]; conditions: at 1 µM
[10] = target: RAF proto-oncogene serine/threonine-protein kinase (Homo sapiens) (UniProt P04049); conditions: at 0.1 µM
RAF proto-oncogene serine/threonine-protein kinase (Homo sapiens), sequence (P04049 whole entry): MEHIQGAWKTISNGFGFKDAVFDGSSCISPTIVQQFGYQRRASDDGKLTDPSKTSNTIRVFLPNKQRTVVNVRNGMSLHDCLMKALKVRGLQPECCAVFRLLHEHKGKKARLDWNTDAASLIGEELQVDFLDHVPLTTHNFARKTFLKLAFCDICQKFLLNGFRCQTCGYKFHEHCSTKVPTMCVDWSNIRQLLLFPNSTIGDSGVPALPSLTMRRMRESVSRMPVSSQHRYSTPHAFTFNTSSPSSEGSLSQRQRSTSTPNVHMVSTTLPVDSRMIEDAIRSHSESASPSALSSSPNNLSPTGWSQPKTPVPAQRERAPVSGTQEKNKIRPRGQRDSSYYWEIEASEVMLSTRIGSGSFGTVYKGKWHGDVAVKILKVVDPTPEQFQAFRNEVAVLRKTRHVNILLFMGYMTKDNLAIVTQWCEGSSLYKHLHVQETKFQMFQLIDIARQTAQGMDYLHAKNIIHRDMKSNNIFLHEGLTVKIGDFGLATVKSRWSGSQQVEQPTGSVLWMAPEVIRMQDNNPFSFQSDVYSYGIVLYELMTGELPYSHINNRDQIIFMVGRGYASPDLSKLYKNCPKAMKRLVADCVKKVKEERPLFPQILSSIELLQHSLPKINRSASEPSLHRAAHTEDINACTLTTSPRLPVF

[11] = target: T3, Interleukin-1 receptor-associated kinase 4 (Homo sapiens) (UniProt Q9NWZ3); conditions: at 0.1 µM
T3 sequence (whole entry): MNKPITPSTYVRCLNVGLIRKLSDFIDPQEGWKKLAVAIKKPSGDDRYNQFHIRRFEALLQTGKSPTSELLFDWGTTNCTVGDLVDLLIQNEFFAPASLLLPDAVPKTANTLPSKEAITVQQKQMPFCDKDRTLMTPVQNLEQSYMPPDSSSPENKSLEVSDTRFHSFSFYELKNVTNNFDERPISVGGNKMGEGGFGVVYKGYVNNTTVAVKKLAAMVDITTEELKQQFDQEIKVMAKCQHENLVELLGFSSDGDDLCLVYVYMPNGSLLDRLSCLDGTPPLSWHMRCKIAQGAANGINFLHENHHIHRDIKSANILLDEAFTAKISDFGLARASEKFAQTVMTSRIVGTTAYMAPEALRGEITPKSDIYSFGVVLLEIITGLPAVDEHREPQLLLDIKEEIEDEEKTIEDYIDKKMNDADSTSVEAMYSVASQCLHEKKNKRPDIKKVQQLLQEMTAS

[12] = target: T3, Interleukin-1 receptor-associated kinase 4 (Homo sapiens); conditions: at 1 µM
[13] = target: Leucine-rich repeat serine/threonine-protein kinase 2 (Homo sapiens) (UniProt Q5S007); conditions: at 0.1 µM
Leucine-rich repeat serine/threonine-protein kinase 2 (Homo sapiens), sequence (Q5S007 whole entry): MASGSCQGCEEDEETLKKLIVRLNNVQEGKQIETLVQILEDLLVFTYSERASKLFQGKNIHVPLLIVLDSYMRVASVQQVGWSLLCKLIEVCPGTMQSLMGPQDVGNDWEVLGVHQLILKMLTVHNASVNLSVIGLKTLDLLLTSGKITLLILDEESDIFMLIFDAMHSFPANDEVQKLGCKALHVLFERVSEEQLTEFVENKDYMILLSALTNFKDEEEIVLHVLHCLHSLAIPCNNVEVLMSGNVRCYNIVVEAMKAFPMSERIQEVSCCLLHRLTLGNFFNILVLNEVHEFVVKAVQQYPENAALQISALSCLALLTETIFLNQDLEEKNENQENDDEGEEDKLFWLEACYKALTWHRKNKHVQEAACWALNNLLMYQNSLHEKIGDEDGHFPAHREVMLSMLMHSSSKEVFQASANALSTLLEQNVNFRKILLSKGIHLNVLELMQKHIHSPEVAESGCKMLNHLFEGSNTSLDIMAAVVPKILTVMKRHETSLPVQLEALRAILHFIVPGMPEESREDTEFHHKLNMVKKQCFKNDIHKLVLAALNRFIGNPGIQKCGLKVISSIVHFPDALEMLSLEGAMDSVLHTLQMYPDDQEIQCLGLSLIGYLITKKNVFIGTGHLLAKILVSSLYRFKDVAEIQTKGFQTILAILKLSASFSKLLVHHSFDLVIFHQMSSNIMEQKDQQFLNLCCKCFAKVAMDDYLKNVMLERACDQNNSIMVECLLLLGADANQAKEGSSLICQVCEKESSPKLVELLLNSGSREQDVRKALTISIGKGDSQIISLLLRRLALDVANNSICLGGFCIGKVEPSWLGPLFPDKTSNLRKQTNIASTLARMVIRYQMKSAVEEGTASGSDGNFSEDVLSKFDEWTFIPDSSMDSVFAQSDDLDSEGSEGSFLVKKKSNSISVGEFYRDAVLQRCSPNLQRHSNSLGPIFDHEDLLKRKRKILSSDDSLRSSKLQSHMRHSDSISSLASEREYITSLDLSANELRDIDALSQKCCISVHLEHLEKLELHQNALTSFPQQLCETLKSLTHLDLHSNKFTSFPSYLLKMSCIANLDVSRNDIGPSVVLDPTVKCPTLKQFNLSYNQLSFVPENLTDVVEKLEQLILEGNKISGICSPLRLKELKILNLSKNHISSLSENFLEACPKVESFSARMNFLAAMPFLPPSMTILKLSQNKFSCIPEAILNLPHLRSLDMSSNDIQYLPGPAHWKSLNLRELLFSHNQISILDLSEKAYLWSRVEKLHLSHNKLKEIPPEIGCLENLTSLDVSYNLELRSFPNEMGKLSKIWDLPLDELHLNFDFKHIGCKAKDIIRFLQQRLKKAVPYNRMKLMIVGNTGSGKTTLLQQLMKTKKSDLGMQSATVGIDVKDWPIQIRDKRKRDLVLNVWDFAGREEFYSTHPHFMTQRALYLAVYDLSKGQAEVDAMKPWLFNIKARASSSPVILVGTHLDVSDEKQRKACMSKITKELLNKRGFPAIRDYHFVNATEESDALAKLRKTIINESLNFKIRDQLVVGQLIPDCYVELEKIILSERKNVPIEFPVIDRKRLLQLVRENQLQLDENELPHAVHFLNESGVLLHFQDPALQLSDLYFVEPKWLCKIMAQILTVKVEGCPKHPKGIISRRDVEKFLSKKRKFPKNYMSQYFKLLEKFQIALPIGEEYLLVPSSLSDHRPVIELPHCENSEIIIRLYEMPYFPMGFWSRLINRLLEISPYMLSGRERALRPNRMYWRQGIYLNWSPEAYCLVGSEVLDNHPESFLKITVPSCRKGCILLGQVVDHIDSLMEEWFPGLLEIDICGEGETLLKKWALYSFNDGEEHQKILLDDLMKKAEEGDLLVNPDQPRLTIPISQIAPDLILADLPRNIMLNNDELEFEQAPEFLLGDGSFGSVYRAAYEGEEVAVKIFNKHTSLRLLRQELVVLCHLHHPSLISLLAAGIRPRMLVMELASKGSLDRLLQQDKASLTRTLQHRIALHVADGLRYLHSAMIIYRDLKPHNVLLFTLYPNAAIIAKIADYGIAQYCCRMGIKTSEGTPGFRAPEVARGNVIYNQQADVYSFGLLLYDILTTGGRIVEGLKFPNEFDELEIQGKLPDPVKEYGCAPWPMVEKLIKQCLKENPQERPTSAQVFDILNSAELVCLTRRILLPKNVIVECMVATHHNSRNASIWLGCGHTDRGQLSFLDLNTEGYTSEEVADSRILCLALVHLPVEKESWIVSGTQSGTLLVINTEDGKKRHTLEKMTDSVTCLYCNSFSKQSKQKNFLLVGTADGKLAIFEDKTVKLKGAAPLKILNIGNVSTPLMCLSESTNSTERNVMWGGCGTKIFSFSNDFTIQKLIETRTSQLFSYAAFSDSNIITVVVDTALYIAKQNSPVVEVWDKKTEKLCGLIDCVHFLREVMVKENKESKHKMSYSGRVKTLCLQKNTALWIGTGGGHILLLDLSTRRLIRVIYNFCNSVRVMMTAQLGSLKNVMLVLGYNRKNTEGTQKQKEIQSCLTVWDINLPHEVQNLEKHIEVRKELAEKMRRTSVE

[14] = target: Leucine-rich repeat serine/threonine-protein kinase 2 (Homo sapiens) (UniProt Q5S007); conditions: at 1 µM
[15] = system: Leucine-rich repeat serine/threonine-protein kinase 2 (Homo sapiens), Q5S007 [G2019S]; conditions: at 0.1 µM
Leucine-rich repeat serine/threonine-protein kinase 2 (Homo sapiens), Q5S007 [G2019S], sequence (Q5S007 whole entry G2019S): as the sequence (Q5S007 whole entry) above, with G2019S counted along it

[16] = system: Leucine-rich repeat serine/threonine-protein kinase 2 (Homo sapiens), Q5S007 [G2019S]; conditions: at 1 µM
[17] = target: RAF proto-oncogene serine/threonine-protein kinase (Homo sapiens) (UniProt P04049); conditions: at 1 µM

Compound | inhibition [1] [%] | inhibition [2] [%] | inhibition [3] [%] | inhibition [4] [%] | inhibition [5] [%] | inhibition [6] [%] | inhibition [7] [%] | inhibition [8] [%] | inhibition [9] [%] | inhibition [10] [%] | inhibition [11] [%] | inhibition [12] [%] | inhibition [13] [%] | inhibition [14] [%] | inhibition [15] [%] | inhibition [16] [%] | inhibition [17] [%]
CCNC(=O)O[C@H]1CN[C@H](C#Cc2cc3ncnc(Nc4ccc(OCc5cccc(F)c5)c(Cl)c4)c3s2)C1 | 1.4 | 1.68 | -0.6 | -3.39 | -3.28 | 4.28 | 4.49 | 2.44 | 2.23 | -0.64 | -5.34 | 6.03 | 3.12 | 4.18 | 2.44 | 6.88 | –
O=C(Nc1n[nH]c2cc(-c3ccc(F)cc3)ccc12)C1CC1 | 13.5 | 1.98 | 6.64 | 1.71 | 3.64 | 4.3 | 5.73 | 4.48 | 5.12 | 1.6 | 2.26 | 1.45 | 0.78 | 5.22 | 3.03 | 6.98 | -2.56
COC(=O)Nc1nc2ccc(S(=O)(=O)c3ccc(NC(=O)Nc4cc(C(F)(F)F)ccc4F)cc3)cc2[nH]1 | 2.45 | 1.97 | -2.4 | 2.44 | 3.21 | 3.07 | 3.12 | 3.61 | 4.39 | -1.21 | 2.19 | 1.11 | 4.08 | 3.21 | 2.36 | 6.79 | -2.68
